Of roughly 7,900 targets only a part is listed; those with a hit were picked by preference. About 0.6% of all pairs of compound and target were hits. Values without a mark were called inactive.
Assays:
Assay in all cases: log2 fold change, soluble protein after heating vs DMSO (PISA); higher = thermal stabilisation; K562 cells, 10 uM, 30 min; active = over 0.2 and 3.5 SD of the protein, either way, in both replicates (recomputed)
IRAK-1-4 Inhibitor I = compound: C1COCCN1CCN2C3=CC=CC=C3N=C2NC(=O)C4=CC(=CC=C4)[N+](=O)[O-] [IRAK-1-4 Inhibitor I]
How it was run: (§1)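 Soluble protein was quantified by TMTpro 16plex LC-MS/MS after channel sums were equalised. It was obtained as the supernatant after 21,000xg for 90 min from pooled aliquots of K562 cells (2×10^6 cells/mL, 10 μM compound, 30 min) heated for 3 min across 48°C-58°C and extracted in PBS with 0.5% NP-40 at 4°C. Thermal stability values are relative to control samples and come from duplicates. They are given as log2 fold changes.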

ibrutinib = compound: C=CC(=O)N1CCC[C@@H](n2nc(-c3ccc(Oc4ccccc4)cc3)c3c(N)ncnc32)C1 [ibrutinib]
How it was run: as §1

[1] = compound: CC(=O)c1cnc2ccc(-c3cc(Cl)c(O)c(Cl)c3)nc2c1N[C@H]1CC[C@H](CN(C)C)CC1
How it was run: as §1

ralimetinib = compound: CC(C)(C)Cn1c(N)nc2ccc(-c3[nH]c(C(C)(C)C)nc3-c3ccc(F)cc3)nc21 [ralimetinib]
How it was run: as §1

[2] = compound: CC(C)(O)CC(=O)NCCn1ccc2ncnc(Nc3ccc(Oc4cccc(C(F)(F)F)c4)c(Cl)c3)c21
How it was run: as §1

[3] = compound: CC(C)C1=C2N=C(C=C(N2N=C1)NCC3=CC=CC=C3)NCCCCCCN
How it was run: as §1

[4] = compound: CC(C)C[C@@H](C=O)NC(=O)[C@H](CC(C)C)NC(=O)[C@H](CC(C)C)NC(=O)OCc1ccccc1
How it was run: as §1

pinometostat = compound: CC(C)N(C[C@H]1O[C@@H](n2cnc3c(N)ncnc32)[C@H](O)[C@@H]1O)[C@H]1C[C@@H](CCc2nc3cc(C(C)(C)C)ccc3[nH]2)C1 [pinometostat]
How it was run: as §1

[5] = compound: CC1=C(C(CC(=O)N1)C2=CC=C(C=C2)C(F)(F)F)C(=O)NC3=C(C=C4C(=C3)C=NN4)F
How it was run: as §1

[6] = compound: CC1=C(C2=C(C=C1)C(=O)C3=CC=CC=C3N2CCCN)C
How it was run: as §1

[7] = compound: CC1=C(C=C(C=C1)NC(=O)C2=CC(=CC=C2)C(C)(C)C#N)NC3=CC4=C(C=C3)N=CN(C4=O)C
How it was run: as §1

[8] = compound: CC1=C(C=C(C=C1)NC(=O)C2=CC(=CC=C2)N(C)C)NC(=O)C3=CC=C(C=C3)O
How it was run: as §1

[9] = compound: CC1=CC=C(C=C1)SC2=C3C=C(SC3=CN=C2)C(=O)N
How it was run: as §1

[10] = compound: CC1=NC(=CC=C1)C2=C(N=C(N2)C(C)(C)C)C3=CC4=NC=CN=C4C=C3
How it was run: as §1

Nexturastat A = compound: CCCCN(Cc1ccc(C(=O)NO)cc1)C(=O)Nc1ccccc1 [Nexturastat A]
How it was run: as §1

vemurafenib = compound: CCCS(=O)(=O)Nc1ccc(F)c(C(=O)c2c[nH]c3ncc(-c4ccc(Cl)cc4)cc23)c1F [vemurafenib]
How it was run: as §1

[11] = compound: CCCS(=O)(=O)Nc1ccc(F)c(C(=O)c2c[nH]c3ncc(Cl)cc23)c1F
How it was run: as §1

[12] = compound: CCCc1cc(C)[nH]c(=O)c1CNC(=O)c1cc(-c2ccnc(N3CCN(C)CC3)c2)cc2c1cnn2C(C)C
How it was run: as §1

givinostat = compound: CCN(CC)Cc1ccc2cc(COC(=O)Nc3ccc(C(=O)NO)cc3)ccc2c1 [givinostat]
How it was run: as §1

barasertib = compound: CCN(CCCOc1ccc2c(Nc3cc(CC(=O)Nc4cccc(F)c4)[nH]n3)ncnc2c1)CCOP(=O)(O)O [barasertib]
How it was run: as §1

UniProt Q5TFE4, sequence (Q5TFE4 whole entry, looked up): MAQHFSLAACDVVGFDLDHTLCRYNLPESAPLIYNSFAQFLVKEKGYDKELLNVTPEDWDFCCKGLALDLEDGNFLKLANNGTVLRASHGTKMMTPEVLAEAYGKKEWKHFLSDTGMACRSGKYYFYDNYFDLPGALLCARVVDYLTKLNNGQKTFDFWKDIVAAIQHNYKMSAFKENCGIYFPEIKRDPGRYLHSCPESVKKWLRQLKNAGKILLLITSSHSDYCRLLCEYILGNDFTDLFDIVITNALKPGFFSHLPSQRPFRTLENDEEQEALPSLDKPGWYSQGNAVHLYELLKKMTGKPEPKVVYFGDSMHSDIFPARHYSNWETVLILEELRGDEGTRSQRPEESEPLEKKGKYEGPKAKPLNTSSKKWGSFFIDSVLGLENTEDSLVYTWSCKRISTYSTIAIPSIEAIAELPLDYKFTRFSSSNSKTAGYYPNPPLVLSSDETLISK
UniProt Q13423, sequence (Q13423 whole entry, looked up): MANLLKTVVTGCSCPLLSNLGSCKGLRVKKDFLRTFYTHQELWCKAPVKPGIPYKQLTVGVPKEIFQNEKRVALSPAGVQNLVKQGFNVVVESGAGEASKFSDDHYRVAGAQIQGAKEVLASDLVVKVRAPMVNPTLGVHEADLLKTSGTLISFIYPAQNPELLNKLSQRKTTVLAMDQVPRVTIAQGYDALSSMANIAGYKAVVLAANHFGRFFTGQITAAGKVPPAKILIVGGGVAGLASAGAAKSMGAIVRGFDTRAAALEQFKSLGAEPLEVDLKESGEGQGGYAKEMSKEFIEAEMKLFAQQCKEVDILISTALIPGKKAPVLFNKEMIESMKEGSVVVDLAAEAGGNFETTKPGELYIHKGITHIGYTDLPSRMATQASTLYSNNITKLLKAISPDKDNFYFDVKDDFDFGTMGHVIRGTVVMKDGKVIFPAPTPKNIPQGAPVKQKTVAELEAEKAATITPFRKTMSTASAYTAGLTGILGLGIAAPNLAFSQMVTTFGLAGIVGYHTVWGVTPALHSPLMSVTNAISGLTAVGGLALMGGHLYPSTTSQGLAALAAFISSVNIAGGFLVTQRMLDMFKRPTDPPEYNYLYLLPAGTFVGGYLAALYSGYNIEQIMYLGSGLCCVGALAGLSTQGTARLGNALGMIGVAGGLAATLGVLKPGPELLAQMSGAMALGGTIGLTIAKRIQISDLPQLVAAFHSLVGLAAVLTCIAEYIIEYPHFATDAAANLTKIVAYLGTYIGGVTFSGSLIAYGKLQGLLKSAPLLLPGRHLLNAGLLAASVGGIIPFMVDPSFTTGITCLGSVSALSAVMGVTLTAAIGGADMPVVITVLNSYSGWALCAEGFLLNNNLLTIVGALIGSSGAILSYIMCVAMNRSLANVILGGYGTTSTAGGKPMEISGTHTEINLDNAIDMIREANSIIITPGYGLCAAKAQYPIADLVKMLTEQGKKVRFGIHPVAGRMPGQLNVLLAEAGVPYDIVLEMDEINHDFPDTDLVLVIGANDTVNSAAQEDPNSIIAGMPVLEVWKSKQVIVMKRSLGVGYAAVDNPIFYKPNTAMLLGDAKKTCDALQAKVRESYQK
UniProt O75376, sequence (O75376 whole entry, looked up): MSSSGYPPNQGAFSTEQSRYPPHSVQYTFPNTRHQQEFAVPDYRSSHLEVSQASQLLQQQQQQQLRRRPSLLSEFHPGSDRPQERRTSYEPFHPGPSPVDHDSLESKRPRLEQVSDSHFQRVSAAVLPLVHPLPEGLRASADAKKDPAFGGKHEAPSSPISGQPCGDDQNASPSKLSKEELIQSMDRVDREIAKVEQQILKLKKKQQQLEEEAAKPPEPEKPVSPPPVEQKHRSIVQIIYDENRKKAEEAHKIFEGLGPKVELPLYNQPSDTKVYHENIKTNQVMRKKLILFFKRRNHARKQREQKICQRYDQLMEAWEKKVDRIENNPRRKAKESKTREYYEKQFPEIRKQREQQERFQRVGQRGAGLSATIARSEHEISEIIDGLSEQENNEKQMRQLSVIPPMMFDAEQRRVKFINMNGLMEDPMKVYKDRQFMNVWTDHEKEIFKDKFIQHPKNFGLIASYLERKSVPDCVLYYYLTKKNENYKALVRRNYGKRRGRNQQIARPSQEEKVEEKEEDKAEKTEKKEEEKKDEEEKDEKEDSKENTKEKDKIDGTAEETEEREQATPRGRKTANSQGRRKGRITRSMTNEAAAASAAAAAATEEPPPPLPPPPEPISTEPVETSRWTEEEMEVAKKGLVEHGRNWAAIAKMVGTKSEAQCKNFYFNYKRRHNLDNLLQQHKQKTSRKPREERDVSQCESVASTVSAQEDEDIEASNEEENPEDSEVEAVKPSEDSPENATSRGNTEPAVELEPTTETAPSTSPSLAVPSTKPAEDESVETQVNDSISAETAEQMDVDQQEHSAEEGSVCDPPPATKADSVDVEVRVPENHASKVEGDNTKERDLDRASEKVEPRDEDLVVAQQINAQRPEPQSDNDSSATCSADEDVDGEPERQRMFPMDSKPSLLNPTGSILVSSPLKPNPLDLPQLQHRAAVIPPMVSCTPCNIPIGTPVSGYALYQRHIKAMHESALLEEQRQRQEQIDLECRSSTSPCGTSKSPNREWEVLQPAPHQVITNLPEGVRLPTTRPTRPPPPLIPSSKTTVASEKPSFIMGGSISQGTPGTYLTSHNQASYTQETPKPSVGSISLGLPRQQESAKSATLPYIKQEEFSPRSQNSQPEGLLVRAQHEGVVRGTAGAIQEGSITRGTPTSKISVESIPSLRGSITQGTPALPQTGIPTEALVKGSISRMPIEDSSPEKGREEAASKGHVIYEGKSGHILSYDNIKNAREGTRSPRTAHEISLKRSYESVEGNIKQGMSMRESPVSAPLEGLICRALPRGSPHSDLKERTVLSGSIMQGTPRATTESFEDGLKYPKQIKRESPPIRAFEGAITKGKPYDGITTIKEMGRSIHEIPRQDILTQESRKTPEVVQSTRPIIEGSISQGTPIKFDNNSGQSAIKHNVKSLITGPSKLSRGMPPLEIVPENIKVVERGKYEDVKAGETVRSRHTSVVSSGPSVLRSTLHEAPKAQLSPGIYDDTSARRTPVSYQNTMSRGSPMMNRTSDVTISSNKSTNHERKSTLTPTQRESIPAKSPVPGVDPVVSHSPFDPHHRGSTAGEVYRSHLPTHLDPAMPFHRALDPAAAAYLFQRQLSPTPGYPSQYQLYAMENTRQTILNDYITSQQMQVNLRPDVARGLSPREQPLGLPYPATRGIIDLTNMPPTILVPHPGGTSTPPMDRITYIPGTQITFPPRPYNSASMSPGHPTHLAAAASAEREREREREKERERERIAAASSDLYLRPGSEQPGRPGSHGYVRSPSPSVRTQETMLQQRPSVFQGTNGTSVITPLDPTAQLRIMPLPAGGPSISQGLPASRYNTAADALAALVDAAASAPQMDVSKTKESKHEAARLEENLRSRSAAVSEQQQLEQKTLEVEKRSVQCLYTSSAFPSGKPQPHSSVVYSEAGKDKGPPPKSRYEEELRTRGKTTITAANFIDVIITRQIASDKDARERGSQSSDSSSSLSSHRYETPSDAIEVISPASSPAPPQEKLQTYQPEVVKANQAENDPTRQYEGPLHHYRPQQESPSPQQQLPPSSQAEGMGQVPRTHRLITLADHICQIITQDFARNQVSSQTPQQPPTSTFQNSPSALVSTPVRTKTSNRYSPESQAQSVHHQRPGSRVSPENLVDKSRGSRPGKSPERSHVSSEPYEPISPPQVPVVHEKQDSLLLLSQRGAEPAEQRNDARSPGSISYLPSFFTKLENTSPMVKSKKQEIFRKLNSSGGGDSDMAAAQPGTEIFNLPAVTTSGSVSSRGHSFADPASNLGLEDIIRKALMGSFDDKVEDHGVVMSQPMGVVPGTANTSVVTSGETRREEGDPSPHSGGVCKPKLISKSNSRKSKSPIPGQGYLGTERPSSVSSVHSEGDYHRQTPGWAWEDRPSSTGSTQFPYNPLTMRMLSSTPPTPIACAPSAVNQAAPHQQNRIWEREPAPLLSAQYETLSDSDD
UniProt O60551, sequence (O60551 whole entry, looked up): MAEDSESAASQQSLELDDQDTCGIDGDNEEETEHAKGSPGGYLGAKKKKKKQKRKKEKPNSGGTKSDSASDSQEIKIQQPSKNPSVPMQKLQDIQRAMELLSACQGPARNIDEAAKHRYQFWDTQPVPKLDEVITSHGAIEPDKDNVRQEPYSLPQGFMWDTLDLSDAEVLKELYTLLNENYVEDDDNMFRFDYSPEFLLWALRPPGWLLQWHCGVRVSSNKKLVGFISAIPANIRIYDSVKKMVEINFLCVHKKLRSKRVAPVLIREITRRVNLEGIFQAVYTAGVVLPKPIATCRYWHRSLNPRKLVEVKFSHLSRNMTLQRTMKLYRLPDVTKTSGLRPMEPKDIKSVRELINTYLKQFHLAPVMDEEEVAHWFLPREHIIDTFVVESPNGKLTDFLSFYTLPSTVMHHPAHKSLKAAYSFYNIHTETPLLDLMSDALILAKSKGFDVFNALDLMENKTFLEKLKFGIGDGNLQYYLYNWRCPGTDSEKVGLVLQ
UniProt O75251, sequence (O75251 whole entry, looked up): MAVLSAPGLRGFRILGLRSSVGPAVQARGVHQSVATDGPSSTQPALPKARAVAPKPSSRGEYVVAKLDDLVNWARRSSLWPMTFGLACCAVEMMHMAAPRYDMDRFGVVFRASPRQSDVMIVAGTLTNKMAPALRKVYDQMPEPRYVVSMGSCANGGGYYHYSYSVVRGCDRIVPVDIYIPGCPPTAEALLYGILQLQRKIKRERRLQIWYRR
UniProt Q9NR45, sequence (Q9NR45 whole entry, looked up): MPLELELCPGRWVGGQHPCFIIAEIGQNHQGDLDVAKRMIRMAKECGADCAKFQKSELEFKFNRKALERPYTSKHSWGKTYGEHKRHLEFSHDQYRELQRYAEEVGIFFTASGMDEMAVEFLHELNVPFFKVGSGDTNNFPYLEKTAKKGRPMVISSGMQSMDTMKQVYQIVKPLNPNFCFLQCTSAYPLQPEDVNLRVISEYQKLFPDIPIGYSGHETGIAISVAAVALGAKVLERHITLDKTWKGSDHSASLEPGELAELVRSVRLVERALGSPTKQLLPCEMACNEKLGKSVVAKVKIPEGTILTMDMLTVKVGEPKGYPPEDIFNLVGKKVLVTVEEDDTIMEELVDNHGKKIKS

Target	log2 fold change (IRAK-1-4 Inhibitor I)	log2 fold change (ibrutinib)	log2 fold change [1]	log2 fold change (ralimetinib)	log2 fold change [2]	log2 fold change [3]	log2 fold change [4]	log2 fold change (pinometostat)	log2 fold change [5]	log2 fold change [6]	log2 fold change [7]	log2 fold change [8]	log2 fold change [9]	log2 fold change [10]	log2 fold change (Nexturastat A)	log2 fold change (vemurafenib)	log2 fold change [11]	log2 fold change [12]	log2 fold change (givinostat)	log2 fold change (barasertib)
NCOR1 (UniProt O75376)	0.052	0.078	-0.46 (active)	0.01	0.011	0.055	0.022	0.05	-0.084	0.093	-0.035	-0.075	-0.195	0.101	-0.079	0.01	-0.149	-0.079	0.014	-0.094
MRPS25 (UniProt P82663)	-0.059	0.12	-0.021	-0.007	0.074	-0.071	0.017	-0.018	-0.106	-0.091	0.033	-0.009	0.085	0.078	0.012	-0.089	0.078	-0.082	0.049	-0.02
NUP160 (UniProt Q12769)	-0.03	-0.041	-0.13	-0.002	-0.032	-0.137	-0.01	0.058	0.001	-0.012	0.006	0.037	0.023	0.017	-0.037	-0.01	0.083	0.002	0.018	0.062
NECTIN2 (UniProt Q92692)	0.025	0.02	-0.023	-0.035	-0.03	0.182	0.024	0.009	-0.015	0	-0.006	-0.026	0.037	-0.049	-0.117	0.016	0.019	0.005	-0.025	-0.024
NT5DC1 (UniProt Q5TFE4)	0.049	0.021	-0.039	-0.054	-0.019	0.02	-0.011	-0.024	-0.001	-0.022	0.149	-0.018	-0.019	0.021	-0.068	-0.001	-0.016	-0.003	0.004	-0.039
NDUFS7 (UniProt O75251)	0.045	-0.04	-0.016	-0.1	-0.1	-0.086	0.05	-0.03	-0.005	0.043	0.008	0.004	0.017	0.025	-0.019	-0.025	0.028	-0.039	0.113	0.016
PACS1 (UniProt Q6VY07)	-0.002	-0.016	-0.297 (active)	-0.024	-0.014	-0.011	0	-0.029	-0.098	-0.007	-0.001	-0.031	-0.021	0.087	0.023	0.021	0.023	0.092	0.004	0.039
MRPL47 (UniProt Q9HD33)	-0.11	0.022	0.003	0.056	0.016	-0.001	0.071	0.181	0.047	-0.083	0.035	-0.045	-0.03	-0.078	0.139	-0.117	-0.097	0.073	0.052	-0.047
NMT2 (UniProt O60551)	0.006	0.064	-0.031	-0.017	-0.022	-0.125	-0.019	0.053	0.037	0.01	0.006	0.018	0.237	0.024	-0.037	-0.034	0.031	0.02	-0.233	0
NANS (UniProt Q9NR45)	0.091	-0.034	-0.01	0.015	-0.043	-0.006	-0.036	0	0.033	0.065	0.063	-0.02	0.035	0.007	-0.196	-0.001	0.026	0.007	-0.025	0.01
NOP58 (UniProt Q9Y2X3)	-0.06	0.039	-0.117	-0.008	0.06	0.052	0.117	0.128	-0.035	-0.029	-0.055	-0.012	-0.058	-0.073	0.161	0.046	0.041	0.081	0.072	-0.075
OSBP (UniProt P22059)	0	-0.067	-0.029	-0.009	-0.076	0.091	0.017	-0.002	-0.052	0.024	0.098	-0.011	-0.028	0.022	-0.073	0.015	0.027	-0.003	-0.052	-0.001
NNT (UniProt Q13423)	0.013	-0.018	-0.016	-0.099	-0.056	0.016	-0.053	-0.029	-0.022	0.037	0.02	-0.004	0.004	0.058	-0.091	0.025	0.016	-0.023	0.001	0.01
NARS2 (UniProt Q96I59)	0.044	0.03	0.034	-0.034	-0.121	-0.31 (active)	-0.019	-0.019	-0.002	-0.006	-0.016	0.002	-0.011	0.019	-0.071	-0.01	0.038	-0.033	-0.076	0.002
OGFOD1 (UniProt Q8N543)	0.07	-0.036	0.009	-0.05	-0.023	-0.018	0.035	-0.011	-0.028	0.036	-0.013	-0.01	0.013	0.033	-0.061	-0.01	-0.006	0.006	-0.112	0.009
MINK1 (UniProt Q8N4C8)	-0.018	0.038	-0.715 (active)	-0.081	0.053	0.021	0.044	0.049	-0.017	0.061	-0.04	0.038	-0.003	0.029	-0.007	-0.004	0.024	0.003	-0.007	-0.016
